Experimental data published in PubChem BioAssay (Tox21).
Results filed as inconclusive are left out. Activity calls are given as the source filed them. Unless noted, the call rests on the fitted dose curve; in most records, active means well fitted curve in the direction sought with a large enough effect in the repeat runs; inconclusive means weak or mixed curves; inactive means no such curve, though single readings can be large; an effect the other way counts as inactive or inconclusive.

What was measured:
[1] = target: Progesterone receptor (Homo sapiens) (UniProt P06401); test: qHTS assay to identify small molecule agonists of the progesterone receptor (PR) signaling pathway (AID 1346784; calls by dose curve; further: nearly all actives have a fitted effect of over 30% in size)
Progesterone receptor (Homo sapiens), sequence (P06401 whole entry, looked up): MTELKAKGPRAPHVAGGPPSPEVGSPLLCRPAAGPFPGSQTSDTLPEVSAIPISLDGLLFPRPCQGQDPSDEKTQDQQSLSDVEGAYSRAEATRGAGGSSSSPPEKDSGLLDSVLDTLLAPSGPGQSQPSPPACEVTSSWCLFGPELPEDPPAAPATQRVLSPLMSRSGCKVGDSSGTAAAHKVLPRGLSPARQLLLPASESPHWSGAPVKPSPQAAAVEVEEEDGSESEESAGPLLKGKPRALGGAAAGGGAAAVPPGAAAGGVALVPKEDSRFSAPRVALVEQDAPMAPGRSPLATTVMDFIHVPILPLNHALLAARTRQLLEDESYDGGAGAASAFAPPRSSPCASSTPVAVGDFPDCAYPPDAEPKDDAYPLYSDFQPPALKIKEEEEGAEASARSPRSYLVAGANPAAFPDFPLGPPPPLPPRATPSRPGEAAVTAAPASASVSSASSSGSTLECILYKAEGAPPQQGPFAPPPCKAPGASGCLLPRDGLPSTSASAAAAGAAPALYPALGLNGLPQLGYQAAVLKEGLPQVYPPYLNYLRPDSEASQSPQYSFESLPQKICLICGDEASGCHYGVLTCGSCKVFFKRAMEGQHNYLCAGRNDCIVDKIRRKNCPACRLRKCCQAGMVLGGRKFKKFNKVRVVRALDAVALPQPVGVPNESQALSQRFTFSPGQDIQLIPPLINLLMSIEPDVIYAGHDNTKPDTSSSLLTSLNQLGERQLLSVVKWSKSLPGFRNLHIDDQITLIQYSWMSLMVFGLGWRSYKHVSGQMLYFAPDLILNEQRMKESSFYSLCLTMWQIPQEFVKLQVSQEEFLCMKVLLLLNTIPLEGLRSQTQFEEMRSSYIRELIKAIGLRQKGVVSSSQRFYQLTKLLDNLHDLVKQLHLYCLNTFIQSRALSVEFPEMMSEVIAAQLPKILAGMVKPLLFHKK
Summary of the method: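 HEK 293T PR-UAS-bla reporter cells, 2% charcoal-stripped FBS; 6 hr settle at 37C/5% CO2, compound (DMSO) 16 hr, LiveBLAzer B/G FRET substrate 2 hr RT, fluorescence intensity read.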

[2] = target: Progesterone receptor (Homo sapiens) (UniProt P06401); test: qHTS assay to identify small molecule antagonists of the progesterone receptor (PR) signaling pathway (AID 1346795; active means well fitted inhibition curve with a large enough effect in the signal ratio in the repeat runs, not every such curve was filed as active; the % refers to the signal ratio)
Summary of the method: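 Beta-lactamase reporter, HEK293T PR-UAS-bla line; 2% charcoal-stripped FBS; 6 hr pre-incubation, 37C/5% CO2. Compound + R5020 1 nM final, 16 hr. LiveBLAzer B/G FRET substrate, 2 hr RT; fluorescence intensity read.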

[3] = qHTS assay to identify small molecule antagonists of the progesterone receptor (PR) signaling pathway - cell viability counter screen (AID 1346798); further: series mostly up to about 92 µM; nearly all actives have a fitted effect of over 50% in size
Summary of the method: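 Luminescence readout (CellTiter-Glo, 30 min, RT) of viability in PR-UAS-bla HEK293T cells exposed to compound and R5020 agonist for 16 hr at 37C, 5% CO2; run in the same wells as the beta-lactamase reporter read.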

[4] = qHTS assay to identify small molecule antagonists of the TGF-beta/Smad signaling pathway - cell viability counter screen (AID 1346824); further: nearly all actives have a fitted effect of over 50% in size
Summary of the method: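 SBE-bla HEK 293T cells were plated overnight at 37 C, then given compounds in DMSO plus TGF-beta1 (added as 0.25 ng/mL solution) for 5 hr. After the bla read, CellTiter-Glo was added to the same wells and luminescence read after 30 min at room temperature.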

[5] = qHTS assay to identify small molecule agonists of the TGF-beta/Smad signaling pathway - cell viability counter screen (AID 1346829); further: top concentration of the series differs between compounds; nearly all actives have a fitted effect of over 45% in size
Summary of the method: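 Compound-treated SBE-bla HEK 293T cells (5 hr, 37 C) were assessed for viability with CellTiter-Glo in parallel with the reporter read.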

[6] = qHTS assay to identify small molecule agonists of the TGF-beta/Smad signaling pathway (AID 1346859; active means well fitted activation curve with a large enough effect in the signal ratio in the repeat runs, not every such curve was filed as active; the % refers to the signal ratio; further: series mostly up to about 77 µM)
Summary of the method: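 Read-out: fluorescence at 460 and 530 nm (405 nm excitation) after a 2 hr room-temperature incubation with beta-lactamase FRET substrate. SBE-bla HEK 293T cells had been treated with test compounds for 5 hr at 37 C.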

[7] = target: Thyrotropin-releasing hormone receptor (Homo sapiens) (UniProt P34981); test: qHTS assay to identify small molecule antagonists of the thyrotropin-releasing hormone receptor (TRHR) signaling pathway (AID 1346877; active means well fitted inhibition curve with a large enough effect in the repeat runs, not every such curve was filed as active; further: series mostly up to about 51 µM)
Thyrotropin-releasing hormone receptor (Homo sapiens), sequence (P34981 whole entry, looked up): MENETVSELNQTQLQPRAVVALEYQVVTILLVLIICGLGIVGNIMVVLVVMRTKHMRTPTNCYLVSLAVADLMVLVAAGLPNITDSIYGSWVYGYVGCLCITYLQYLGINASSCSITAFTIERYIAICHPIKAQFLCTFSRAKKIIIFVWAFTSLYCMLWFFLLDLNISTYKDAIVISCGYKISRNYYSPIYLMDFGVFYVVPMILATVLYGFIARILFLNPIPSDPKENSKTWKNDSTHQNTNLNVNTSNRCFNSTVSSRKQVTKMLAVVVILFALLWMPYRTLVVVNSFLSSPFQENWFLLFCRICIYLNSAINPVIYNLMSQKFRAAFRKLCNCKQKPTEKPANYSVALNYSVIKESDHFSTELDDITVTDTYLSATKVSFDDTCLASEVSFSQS
Summary of the method: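 HEK293/TRHR cells, 18 h, 37 °C; Ca2+ dye 2 h; cpd 5 min RT; TRH 1 nM final; fluorescence read 3 min, 1 s intervals; 15 concs, triplicate.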

[8] = target: Thyrotropin-releasing hormone receptor (Homo sapiens) (UniProt P34981); test: qHTS assay to identify small molecule agonists of the thyrotropin-releasing hormone receptor (TRHR) signaling pathway (AID 1346891; calls by dose curve;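 further: HEK293 cells expressing TRHR with calcium dye readout; series mostly up to about 58 µM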)
Summary of the method: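 HEK293/TRHR cells, 1500 per well, 18 h 37 °C; Ca dye 2 h 37 °C; pin-tool compound addition (agonist mode); kinetic fluorescence 3 min, 1 s reads; 15 concentrations, triplicate.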

[9] = Human pregnane X receptor (PXR) small molecule agonists, qHTS cell viability counter screen (AID 1346977); further: nearly all actives have a fitted effect of over 50% in size
Summary of the method: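 Fluorescence read-out (CellTiter-Fluor) of viability in PXR-Luc HepG2 cells, multiplexed with the luciferase agonist read. Compounds in DMSO added after 5hr plating; 24hr total exposure at 37C, 5% CO2.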

[10] = Caspase-3/7 induction in HepG2 cells by small molecules, qHTS assay (AID 1346978); further: nearly all actives have a fitted effect of over 15% in size
Summary of the method: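 Wild-type HepG2 cells (2,000/well) were settled 5 h at 37 C, 5% CO2, then exposed to compounds in DMSO for 17 h. Caspase-3/7 activity was read by luminescence 30 min after adding Caspase-Glo 3/7 reagent at room temperature.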

[11] = Caspase-3/7 induction in CHO-K1 cells by small molecules, qHTS cell viability counter screen (AID 1346979); further: nearly all actives have a fitted effect of over 35% in size
Summary of the method: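 CHO-K1 wt, 1,500 cells/well; 5hr pre-incubation 37C/5% CO2; compound pin transfer (DMSO); 16hr exposure; CellTiter-Fluor added, 1hr, fluorescence read.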

[12] = Caspase-3/7 induction in CHO-K1 cells by small molecules, qHTS assay (AID 1346980); further: nearly all actives have a fitted effect of over 15% in size
Summary of the method: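 Wild-type cells were seeded at 1,500 per well and settled 5 hr at 37 C, 5% CO2, then exposed to DMSO-dissolved compounds for 17 hr. Caspase-Glo 3/7 reagent was added, and luminescence was read after 30min at room temperature.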

[13] = Caspase-3/7 induction in HepG2 cells by small molecules, qHTS cell viability counter screen (AID 1346981); further: series mostly up to about 92 µM; nearly all actives have a fitted effect of over 30% in size
Summary of the method: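 Fluorescence read-out of live-cell protease activity (CellTiter-Fluor) after 1 hr with reagent. This was measured in the same wells as the caspase-3/7 luminescence, on HepG2 cells exposed to DMSO-dissolved compounds for 16 hr at 37 C.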

[14] = target: Nuclear receptor subfamily 1 group I member 2 (Homo sapiens) (UniProt O75469); test: Human pregnane X receptor (PXR) small molecule agonists, qHTS assay (AID 1346982); further: nearly all actives have a fitted effect of over 35% in size
Nuclear receptor subfamily 1 group I member 2 (Homo sapiens), sequence (O75469 whole entry, looked up): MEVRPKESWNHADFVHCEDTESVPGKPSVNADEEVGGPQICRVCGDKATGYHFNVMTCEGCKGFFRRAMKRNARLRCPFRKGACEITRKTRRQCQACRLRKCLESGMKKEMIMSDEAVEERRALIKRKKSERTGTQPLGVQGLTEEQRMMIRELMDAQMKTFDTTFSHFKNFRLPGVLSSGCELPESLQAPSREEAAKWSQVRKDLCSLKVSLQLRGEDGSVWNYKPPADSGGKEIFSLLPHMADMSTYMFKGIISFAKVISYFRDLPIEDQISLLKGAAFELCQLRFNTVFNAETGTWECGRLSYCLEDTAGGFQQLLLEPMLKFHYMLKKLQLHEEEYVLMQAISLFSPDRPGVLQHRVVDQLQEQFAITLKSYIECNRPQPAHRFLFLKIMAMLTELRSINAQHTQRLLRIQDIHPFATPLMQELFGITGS
Summary of the method: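 HepG2 PXR-Luc reporter line, 5% charcoal-stripped FBS; 5 hr pre-incubation, compound (DMSO) 24 hr at 37 C/5% CO2; ONE-Glo 30 min RT; luminescence read-out.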

[15] = target: Acetylcholinesterase (Homo sapiens) (UniProt P22303); test: Acetylcholinesterase (AChE) small molecule antagonists: colormetric cell-based qHTS assay (AID 1347395; calls by dose curve; further: nearly all actives have a fitted effect of over 30% in size)
Acetylcholinesterase (Homo sapiens), sequence (P22303 whole entry, looked up): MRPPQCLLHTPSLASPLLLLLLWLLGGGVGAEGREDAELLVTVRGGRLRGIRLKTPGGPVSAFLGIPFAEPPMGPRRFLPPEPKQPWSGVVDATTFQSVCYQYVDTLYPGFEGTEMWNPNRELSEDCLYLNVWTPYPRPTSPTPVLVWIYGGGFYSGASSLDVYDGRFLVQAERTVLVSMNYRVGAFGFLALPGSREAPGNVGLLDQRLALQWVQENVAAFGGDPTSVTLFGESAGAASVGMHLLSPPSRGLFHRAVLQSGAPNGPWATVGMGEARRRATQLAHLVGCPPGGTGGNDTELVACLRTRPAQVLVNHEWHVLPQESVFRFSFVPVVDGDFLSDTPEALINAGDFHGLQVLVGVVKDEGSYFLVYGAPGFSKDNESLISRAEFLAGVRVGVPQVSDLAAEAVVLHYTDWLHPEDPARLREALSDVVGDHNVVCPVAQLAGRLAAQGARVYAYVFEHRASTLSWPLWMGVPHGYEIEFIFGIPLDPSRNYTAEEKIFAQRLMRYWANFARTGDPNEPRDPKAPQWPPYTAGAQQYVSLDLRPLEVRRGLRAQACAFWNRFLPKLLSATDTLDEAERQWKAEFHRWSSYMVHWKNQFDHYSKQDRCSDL
Summary of the method: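 SH-SY5Y cells; cpd 30 min 37 C; + DTNB/acetylthiocholine, 90 min 37 C; colorimetric thiocholine read; qHTS.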

[16] = qHTS assay to identify small molecule agonists of the progesterone receptor (PR) signaling pathway - cell viability counter screen (AID 1346799; calls by dose curve; further: nearly all actives have a fitted effect of over 45% in size)
Summary of the method: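 HEK293T PR-UAS-bla, 3,000 cells/well, 2% charcoal-stripped FBS; 6 h settle, compound 16 h at 37C/5% CO2; LiveBLAzer 2 h RT, then CellTiter-Glo 30 min RT, luminescence read.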

[17] = target: Acetylcholinesterase (Homo sapiens) (UniProt P22303); test: Acetylcholinesterase (AChE) small molecule antagonists: enzyme-based qHTS assay (AID 1347397; calls by dose curve; further: nearly all actives have a fitted effect of over 55% in size); details: Potency: AChE enzyme activity inhibition
Summary of the method: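 Compound or DMSO vehicle was pin-transferred onto recombinant human AChE (50 mU/mL as dispensed) and left 30 min at room temperature. Acetylthiocholine with DTNB then started the reaction, read colorimetrically 10 min later.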

[18] = target: Nuclear receptor subfamily 1 group I member 2 (Rattus norvegicus) (UniProt Q9R1A7); test: Rat pregnane X receptor (rPXR) activation by small molecules, qHTS assay (AID 1346983); details: rPXR luciferase reporter cells, One-Glo luminescence, 24 h; max activation: stronger effect = higher value; further: nearly all actives have a fitted effect of over 20% in size
Nuclear receptor subfamily 1 group I member 2 (Rattus norvegicus), sequence (Q9R1A7 whole entry, looked up): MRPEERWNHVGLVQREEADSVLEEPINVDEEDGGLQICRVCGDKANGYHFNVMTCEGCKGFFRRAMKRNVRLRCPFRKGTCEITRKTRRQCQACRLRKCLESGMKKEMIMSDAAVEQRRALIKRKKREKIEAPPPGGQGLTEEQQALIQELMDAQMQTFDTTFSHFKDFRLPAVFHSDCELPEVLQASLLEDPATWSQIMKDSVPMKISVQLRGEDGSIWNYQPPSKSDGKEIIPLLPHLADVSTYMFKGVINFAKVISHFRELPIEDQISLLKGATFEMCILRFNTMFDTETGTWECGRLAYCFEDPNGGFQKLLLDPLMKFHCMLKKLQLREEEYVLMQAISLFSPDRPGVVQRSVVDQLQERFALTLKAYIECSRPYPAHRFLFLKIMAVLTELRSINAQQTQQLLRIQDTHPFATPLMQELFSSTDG
Summary of the method: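 Cell-based rPXR luciferase reporter assay, 2,000 cells per well, rested 5hr at 37 C before compound addition in DMSO, then 24 hr at 37 C. One-Glo reagent was added and luminescence read after 30 min at room temperature.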

[19] = target: Nuclear receptor subfamily 1 group I member 2 (Homo sapiens) (UniProt O75469); test: CYP3A4 induction through human pregnane X receptor (PXR) by small molecules, qHTS assay (AID 1346984); further: nearly all actives have a fitted effect of over 40% in size
Summary of the method: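 HepG2-derived DPX-2 line carrying PXR plus a CYP3A4-promoter luciferase reporter; cells plated 5 hr, compound-exposed 24 hr at 37C. CYP3A4 activity probed with 3uM (final) Luciferin-IPA for 3hr, then luciferase read after One-Glo.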

[20] = target: Nuclear receptor subfamily 1 group I member 2 (Homo sapiens) (UniProt O75469); test: Human pregnane X receptor (PXR) activation by small molecules, qHTS assay (AID 1346985); further: nearly all actives have a fitted effect of over 40% in size
Summary of the method: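 DPX-2 cells (HepG2 co-transfected with a PXR response element and a CYP3A4-promoter luciferase construct) were seeded at 2,000 per well, rested 5 hr at 37C, then exposed to DMSO-dissolved compounds for 24 hr. Activation was read as luciferase luminescence.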
On the % scale 0 is the no-effect control and ±100 the full control effect.

CC1CN1P(=O)(N1CC1C)N1CC1C (configuration not stated)
inactive: Potency [1] | Potency [2] | Potency [3] | Potency [4] | outcome [5] | outcome [6] | outcome [7] | outcome [8] | Potency [9] | Potency [10] | Potency [11] | Potency [12] | Potency [13] | Potency [14] | Potency [15]

ClCC(Cl)(Cl)Cl
inactive: Potency [1] | Potency [2] | Potency [3] | Potency [16] | outcome [5] | Potency [9] | Potency [10] | Potency [11] | Potency [12] | Potency [13] | Potency [14] | Potency [15] | Potency [17]

NC(=O)c1cc([N+](=O)[O-])cc([N+](=O)[O-])c1
inactive: Potency [1] | Potency [2] | Potency [3] | Potency [16] | outcome [5] | outcome [6] | outcome [7] | outcome [8] | Potency [10] | Potency [11] | Potency [12] | Potency [14] | max activation [18] -0.752% | Potency [19] | Potency [20] | Potency [17]

NC1=NC(=O)C(c2ccccc2)O1 (configuration not stated)
inactive: Potency [1] | Potency [2] | Potency [3] | Potency [16] | outcome [5] | outcome [6] | outcome [7] | outcome [8] | Potency [9] | Potency [10] | Potency [11] | Potency [12] | Potency [14] | max activation [18] -2.64% | Potency [19] | Potency [20] | Potency [15] | Potency [17]

COC(=O)C1=CCCN(C)C1
inactive: Potency [1] | Potency [2] | Potency [3] | Potency [4] | outcome [5] | outcome [6] | Potency [9] | Potency [10] | Potency [11] | Potency [12] | Potency [13] | Potency [14] | Potency [15] | Potency [17]

CNC(=O)Oc1ccccc1C1OCCO1
inactive: Potency [1] | Potency [2] | Potency [3] | Potency [4] | outcome [6] | outcome [7] | outcome [8] | Potency [9] | Potency [10] | Potency [11] | Potency [12] | Potency [13] | Potency [14] | Potency [15]

CCS(=O)(=O)CCSP(=O)(OC)OC
inactive: Potency [1] | Potency [2] | Potency [3] | Potency [4] | outcome [6] | Potency [9] | Potency [10] | Potency [11] | Potency [12] | Potency [13] | Potency [14]

C[C@]12CC[C@H]3[C@@H](CC=C4C[C@@H](O)CC[C@@]43C)[C@@H]1CC[C@@H]2O
inactive: Potency [1] | Potency [2] | Potency [3] | Potency [4] | outcome [5] | outcome [6] | Potency [9] | Potency [10] | Potency [11] | Potency [12] | Potency [13] | max activation [18] -0.895%

CC(=O)CC(c1ccc(Cl)cc1)c1c(O)c2ccccc2oc1=O (configuration not stated)
inactive: Potency [1] | Potency [2] | Potency [3] | Potency [4] | outcome [6] | outcome [7] | outcome [8] | Potency [9] | Potency [10] | Potency [11] | Potency [12] | Potency [14] | Potency [15] | Potency [17]

c1ccc(N2CCNCC2)cc1
inactive: Potency [1] | Potency [2] | Potency [3] | Potency [4] | outcome [5] | outcome [6] | outcome [8] | Potency [9] | Potency [10] | Potency [11] | Potency [12] | Potency [13] | Potency [14] | Potency [15]

ClC(Cl)(Cl)C(Cl)(Cl)Cl
inactive: Potency [1] | Potency [2] | Potency [16] | Potency [4] | outcome [5] | outcome [6] | Potency [9] | Potency [10] | Potency [11] | Potency [12] | Potency [13] | Potency [14] | Potency [15]

COc1cc(OC)nc(NC(=O)NS(=O)(=O)c2ncccc2OCC(F)(F)F)n1
inactive: Potency [1] | Potency [2] | Potency [3] | Potency [4] | outcome [5] | outcome [6] | Potency [9] | Potency [10] | Potency [11] | Potency [12] | Potency [13] | Potency [14] | Potency [15]
